HT1080 IDH1KD tx – qHTS for induction of synthetic lethality in tumor cells producing 2HG: qHTS for the HT-1080-IDH1KD cell line | HT-1080 IDH1 knockdown viability, ATP luminescence, 48 h | 360,000 compounds, 2% hits | Potency, µM (series often up to 46.1 µM), hits mostly cytotoxic
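HT-1080-IDH1KD cells (IDH1 knocked down), 750/well in RPMI with 5% FBS, treated with compound 48 h at 37 degrees C. Viability by CellTiter-Glo luminescence, normalised to DMSO and no-cell wells; concentration-response curves classed.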
DT40 TDP1 CPT – qHTS for Inhibitors of human tyrosyl-DNA phosphodiesterase 1 (TDP1): qHTS in cells in presence of CPT; AID 686979, 2013; chicken DT40 Tdp1-/-;hTDP1 cells + 20 nM CPT, ATP luminescence, 48 h; 420,000 compounds, 12% hits; Potency, µM (doses to about 46.2 µM), usual class: inhibitors; further: nearly all actives have a fitted effect of over 55% in size
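Cell growth measured by CellTiter-Glo luminescence after a minimum 48 h, 37 C compound exposure with 20 nM CPT in Tdp1-knockout DT40 cells stably expressing hTDP1, seeded 400/well; qHTS titration format.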
IL1B secr inh – qHTS for Inhibitors of Inflammasome Signaling: IL-1-beta AlphaLISA Primary Screen | THP-1 LPS/ATP IL-1B secretion, AlphaLISA, 16 h; stronger effect = lower value | activity change, % at 57.5 µM | 360,000 compounds, 4.7% hits; in the data active means activity change below about -50%; inconclusive means mostly about -30% to -49%
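Secreted IL-1B measured by AlphaLISA bead assay after 16 h compound exposure of THP-1 cells; compounds (final up to 57.5 uM) added 1 h before LPS (250 ng/mL) and ATP (1.25 mM) stimulation; lower signal means less secretion.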
HT1080-NT tox – qHTS for induction of synthetic lethality in tumor cells producing 2HG: qHTS for the HT-1080-NT fibrosarcoma cell line; HT-1080-NT fibrosarcoma viability, CellTiter-Glo ATP luminescence, 48 h; 360,000 compounds, 1.6% hits; Potency, µM (titrated, usually from 46.1 µM), hits mostly cytotoxic;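 further: NT is the 2HG producing partner of a matched IDH1 knockdown line; nearly all actives have a fitted effect of over 55% in size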
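Fibrosarcoma NT cells, 750 per well in 5% FBS RPMI, were exposed to compound for 48 hours. Viability: CellTiter-Glo luminescence.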
TDP1 cell noCPT – qHTS for Inhibitors of human tyrosyl-DNA phosphodiesterase 1 (TDP1): qHTS in cells in absence of CPT; Potency, µM (top dose mostly 46.2 µM), usual class: inhibitors; 420,000 compounds, 15% hits; DT40 Tdp1-/- hTDP1 cells, no CPT, ATP luminescence, 48 h; further: nearly all actives have a fitted effect of over 55% in size
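Compound effects on proliferation are scored in DT40 Tdp1-/-;hTDP1 cells in the absence of CPT. ATP levels (CellTiter-Glo luminescence) are recorded after a ≥48 hr, 37 °C incubation.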
ELG1 repair inh – qHTS screen for small molecules that inhibit ELG1-dependent DNA repair in human embryonic kidney (HEK293T) cells expressing luciferase-tagged ELG1; 330,000 compounds, 2.3% hits; AID 504467, 2011; HEK293T ELG1-luciferase reporter, luminescence, 16 h; DNA damage induced by 5-fluorouridine; Potency, µM (series often up to 46.1 µM), usual class: inhibitors; further: nearly all actives have a fitted effect of over 55% in size
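Step one: seed 2,000 cells per well. Step two: pin-transfer compound or DMSO alongside 5-fluorouridine. Step three: incubate 16 hr, 37 °C, 5% CO2. Step four: add ONE-Glo, wait 30 min, read luminescence.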
Each line names hits and unclear results; the compound was inactive in the other large screens; ! = repeats disagree. In the library only some 19% were active in any assay of this set; here they are far more common. Unless noted, the call rests on the fitted dose curve; in most records, active means well fitted curve in the direction sought with a large enough effect; inconclusive means small, poorly fitted or top-dose-only effect, or another doubt; inactive means no such curve, though single readings can be large; an effect the other way counts as inactive or inconclusive.

CCC(=O)N1CCc2cc(S(=O)(=O)N3CCN(c4ccccc4F)CC3)ccc21	none (no result: HT1080 IDH1KD tx, IL1B secr inh, HT1080-NT tox, ELG1 repair inh)
COc1ccc(-c2nnc(SCc3nnc(-c4ccccc4)o3)n2C)cc1OC	none
CCOc1cc(CN2CCN(C(=O)c3ccco3)CC2)ccc1OC	none
CC(=O)c1cccc(OCc2cc(C(=O)N3CC4C[C@@H]5CC3C[C@H](C4)C5)no2)c1	DT40 TDP1 CPT 2.6µM, TDP1 cell noCPT 1.5µM
C=C(C)COc1ccc(-c2nc(N)ncc2-c2ccc(Cl)cc2)c(O)c1	DT40 TDP1 CPT 23µM, IL1B secr inh inconclusive, HT1080-NT tox inconclusive, TDP1 cell noCPT inconclusive
C=CCOc1ccc(/C=C2\SC(N)=NC2=O)cc1OC	DT40 TDP1 CPT inconclusive, ELG1 repair inh inconclusive
COc1cccc(Oc2cnc(N)nc2-c2ccc(OC)cc2O)c1	DT40 TDP1 CPT 2.9µM, HT1080-NT tox inconclusive, TDP1 cell noCPT 2.3µM
CCOC(=O)C1(Cc2cccc(Cl)c2)CCCN(C(=O)c2cc(CC)on2)C1 (centres undefined)	DT40 TDP1 CPT inconclusive, TDP1 cell noCPT 16µM, ELG1 repair inh inconclusive
FC(F)(F)COc1cc(-c2nnc(SCc3ccccc3)n2Cc2ccco2)cc(OCC(F)(F)F)n1	DT40 TDP1 CPT inconclusive, TDP1 cell noCPT 29µM, ELG1 repair inh 18µM
COc1cc2c(cc1OC)C(Cc1ccc(O)cc1)N(C)CC2 (centres undefined)	none
CCN1CCN(c2ccc(S(=O)(=O)N3CCCCC3)cc2NC(=O)c2cccc(OC(F)F)c2)CC1	DT40 TDP1 CPT inconclusive, IL1B secr inh inconclusive, TDP1 cell noCPT 20.6µM, ELG1 repair inh inconclusive
Clc1ccccc1CNc1nc2ccccc2c2nc(-c3cccnc3)nn12	none (no result: HT1080 IDH1KD tx, IL1B secr inh, HT1080-NT tox, ELG1 repair inh)
C=CCNc1nnnc2c1sc1nc(N3CCOCC3)c3c(c12)CCCC3	TDP1 cell noCPT 13µM, ELG1 repair inh inconclusive
Cc1ccc(C)c(C(=O)CN2C3=NCCCN3c3ccccc32)c1	HT1080 IDH1KD tx inconclusive, DT40 TDP1 CPT 16µM, IL1B secr inh -66, HT1080-NT tox inconclusive, TDP1 cell noCPT inconclusive
NC(=O)c1sc2nnc(-c3ccccc3)c(-c3ccccc3)c2c1N	DT40 TDP1 CPT inconclusive, TDP1 cell noCPT 15µM, ELG1 repair inh inconclusive
CCCCN(CCCC)C(=S)N/N=C/c1c(C)[nH]n(-c2ccccc2)c1=O	HT1080 IDH1KD tx 6.5µM, DT40 TDP1 CPT 2.1µM, HT1080-NT tox inconclusive, TDP1 cell noCPT 2.6µM, ELG1 repair inh inconclusive
C=CCn1c(C)cc(C(=O)COC(=O)c2cncc(Br)c2)c1C	DT40 TDP1 CPT 18µM, TDP1 cell noCPT inconclusive, ELG1 repair inh inconclusive
CN(Cc1cnccn1)Cc1nc(Cc2cccc(F)c2)no1	none
CCOC(=O)N1CCC(NC(=O)c2sc(-n3cccc3)nc2C)CC1	DT40 TDP1 CPT inconclusive
